# Assay outcomes (PubChem BioAssay)
# LANA-H2A inh: blocks KSHV LANA binding to histone H2A/H2B | Q9QR71 | cell-free LANA-H2A/H2B peptide, fluorescence polarization | inhibition, % (test concentration not listed) | 320,000 tested, 0.6% active | AID 2629; in the data active = inhibition mostly above about 10%, no sharp cut-off; inactive = mostly below about 6.7%
# C-LANA FP: KSHV C-LANA DNA binding inhibition; MBP-C-LANA/FAM-LBS DNA binding, fluorescence polarization; 340,000 tested, 0.078% active; inhibition, % at 9 µM;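 active = highest replicate inhibition at or above 60% at 9 µM, even if other replicates fall short; inactive = all replicates below 60% inhibition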;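 also: 0% = neutral control wells and 100% = 4 µM acridine orange control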
# Keap1-Nrf2 PPI: Keap1-Nrf2 (human) interaction inhibition; AID 504523; Q14145; 340,000 tested, 0.15% active; inhibition, % at 9.4 µM; Keap1 Kelch-Nrf2 peptide fluorescence polarization, 1536-well; in the data active = inhibition above about 12%;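 also: human Keap1 Kelch domain with fluorescein labeled Nrf2 9mer peptide probe; 0% = neutral control wells and 100% = peptide positive control; higher means more block of Keap1 binding to Nrf2 peptide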
# GLD-1 TGE inh: GLD-1-TGE RNA interaction inhibition (C. elegans); purified GLD-1 + fluorescein TGE RNA, fluorescence polarization; 320,000 tested, 0.44% active; inhibition, % at 5.96 µM; Q17339;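 active = percent inhibition above a per-plate cutoff, the plate mean of test compounds plus 3 SD, cut at about 30% in these data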;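 also: 0% = DMSO wells with GLD-1 and probe and 100% = wells lacking GLD-1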
# Target sequence (Q17339 whole entry, looked up): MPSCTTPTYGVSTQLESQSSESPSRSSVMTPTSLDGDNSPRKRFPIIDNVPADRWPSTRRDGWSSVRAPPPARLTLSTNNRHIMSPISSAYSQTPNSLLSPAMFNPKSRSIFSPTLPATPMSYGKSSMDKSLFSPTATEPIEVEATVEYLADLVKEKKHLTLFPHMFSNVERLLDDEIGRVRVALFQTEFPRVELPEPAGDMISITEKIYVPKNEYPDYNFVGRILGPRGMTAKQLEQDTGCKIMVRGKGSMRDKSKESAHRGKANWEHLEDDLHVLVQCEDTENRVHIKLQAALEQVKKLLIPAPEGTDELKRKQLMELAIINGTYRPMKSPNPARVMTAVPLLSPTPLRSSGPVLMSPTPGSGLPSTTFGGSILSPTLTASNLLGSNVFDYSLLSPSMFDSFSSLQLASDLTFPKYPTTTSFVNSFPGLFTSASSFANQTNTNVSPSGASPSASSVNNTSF
# EBV gp42 block: blocks Epstein-Barr virus glycoprotein 42 binding. 220,000 tested, 0.42% active. Q1HVG2. Fluorescence polarization binding assay, mP read-out. inhibition, % (tested at 21.74 µM); in the data active = inhibition above about 50%
# E coli Lon inh: E. coli protease La inhibition | P0A9M0 | purified E. coli Lon protease, fluorescence polarization | inhibition, % at 7.94 µM | 360,000 tested, 0.42% active | AID 602123; in the data active = inhibition above about 13%, passing the limit was not always enough;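 also: 0% = enzyme with probe and DMSO and 100% = no enzyme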
# eLon confirm: confirmation of E. coli Lon protease inhibitors; shares compounds with E coli Lon inh; purified E. coli Lon, fluorescence polarization; inhibition, % at 7.94 µM; 1,400 tested, 31% active; in the data active = inhibition above about 16%;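 also: 0% = enzyme with probe and DMSO and 100% = no enzyme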
# Numbers without * were called inactive; / = no result given. A selection: hits, their analogues and other compounds. The true share with any hit is near 1.5%.
SMILES,LANA-H2A inh,C-LANA FP,Keap1-Nrf2 PPI,GLD-1 TGE inh,EBV gp42 block,E coli Lon inh,eLon confirm
Cc1ccc(S(=O)(=O)N2[C@H](C(C)C)[C@H]3[C@H]4C(=O)N(c5ccccc5)C(=O)[C@H]4CC(=O)[C@H]3[C@@H]2c2ccccc2)cc1,/,/,/,/,/,0,/
Cc1cc(Br)cn2c(Cc3ccsc3)c(C(C)(C)C)nc12,/,/,/,/,/,80*,71*
CN(C)c1ccc(N=Cc2ccco2)cc1,1,-1,-2,3,-1,-4,/
Cc1ccc2cccnc2c1NC(=S)NC(=O)c1ccccc1,2,0,-7,5,-18,19*,2
S=c1[nH]nc(C2CCCCC2)o1,-2,-2,-3,1,2,-13,/
O=c1oc2c3c4c(cc2s1)CCCN4CCC3,9,6,2,76*,35,46*,45*
COc1ccc(CN2CCC(CO)(Cc3ccccc3C(F)(F)F)CC2)c(F)c1,-1,1,0,3,-10,20*,0
O=C(COc1ccc(F)cc1)Nc1nc(-c2ccccn2)cs1,1,0,2,6,/,19*,-10
Cc1ccc(N2C=Nc3ccc(C)c4nc(C)cc2c34)cc1,2,1,1,4,-12,18*,-1
CC(Cl)C(=O)NN=C(c1ccccc1)c1ccccc1 (stereo unspecified),1,-1,-1,1,1,-3,/
COC(=O)c1ccccc1NC(=S)NC(=O)c1ccccc1,-2,0,-18,0,-6,16*,10
CCCCN1C(=O)C(=O)N(CC(=O)N2CCc3ccccc32)C1=O,3,-2,-4,2,/,17*,-1
Cc1ccccc1OC1(C)CCN(Cc2ccc(-c3ccccn3)cc2)C1 (stereo unspecified),/,/,/,/,/,3,/
Cn1cc(Cl)c(C(=O)Nc2nc3ccc(Cl)cc3s2)n1,-2,1,-4,1,4,-8,/
CC1(C(=O)NCc2ccccc2Br)CCN1Cc1ccc(-c2ccccc2)o1 (stereo unspecified),/,/,/,/,/,2,/
O=[N+]([O-])c1ccc(N2CCN(Cc3ccccc3)CC2)c2c1no[n+]2[O-],/,/,/,/,/,32*,5
COc1ccc2[nH]cc(CCNC(=O)CC[C@H]3O[C@@H](n4cc(C)c(=O)[nH]c4=O)C[C@@H]3O)c2c1,/,0,-2,/,/,13*,0
CCCS(=O)(=O)NC(=O)C1(C)CCN(C(=O)c2ccc3ccccc3n2)C1 (stereo unspecified),/,/,/,/,/,-3,/
CC(C)(C)c1ccc(C(=O)Nc2cccc3ncccc23)cc1,4,23,5,64*,/,44*,44*
CCCCNC(=O)C1(C)CCCCN1C(=O)c1sccc1C (stereo unspecified),/,/,/,/,/,22*,-1
Cc1cccc(NC(=O)C2CCCN(S(=O)(=O)c3c(C)nn(C)c3C)C2)n1 (stereo unspecified),1,-3,-1,9,-2,12*,-9
COc1ccc2cc(S(=O)(=O)c3ccccc3)c(=O)oc2c1,-3,-1,3,-2,-8,4,/
CCCC(=O)NC(c1ccc(OC)c(OC)c1)c1cc(Cl)c2cccnc2c1O (stereo unspecified),-2,-2,-1,0,13,17*,48*
Cc1c2ccccc2nc2c(F)c(NC(C)C)c(F)c(F)c12,-1,8,-1,119*,168*,107*,194*
COc1ccc(C(=O)N2CCC(C)(C(=O)NS(=O)(=O)C3CC3)C2)cc1 (stereo unspecified),/,/,/,/,/,-8,/
CC(C)c1ccc(CC(=O)N2CCC2(C)C(=O)NS(=O)(=O)c2cccc(OC(F)F)c2)cc1 (stereo unspecified),/,/,/,/,/,-6,/
C[C@H]1CN([C@@H](C)CO)C(=O)CCCn2nncc2CO[C@H]1CN(C)S(=O)(=O)c1cccc(F)c1,/,/,/,/,/,13*,-14
